# Experimental data as given in PubChem BioAssay (NCI).
# “And” between values parts separate entries of the source, which are not always exact repeats. Equal entries are not always repeated. About 83,000 compounds went through this panel and 20% of them were active in at least one assay; those are over-represented in the sample as a whole.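 Values shown are percent growth following 48 h exposure of cells in 96-well plates to a single concentration of compound; below 10 was considered active.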 The source made the active and inactive calls.
# Tested on: MDA-MB-468 breast
# Test: NCI-60 one-dose screen, 48 h (100 = growth as untreated, 0 = no growth, -100 = all killed)
# Conditions: 10 µM unless noted
row,SMILES,growth
1,[Cl][Ru].c1ccc(-c2cc(-c3ccccn3)nc(-c3ccccn3)c2)cc1.c1ccc(-c2ccnc3c2ccc2c(-c4ccccc4)ccnc23)cc1,-66.3% (active)
2,O=C(Nc1ccc2ncnc(Nc3ccc(Oc4cccc(F)c4)c(Cl)c3)c2c1)c1ccc(CN2CCOCC2)cc1,18.8% (inactive)
3,c1ccc([P+](CCCc2n(Cc3ccc4ccccc4c3)c3ccccc3[n+]2Cc2ccc3ccccc3c2)(c2ccccc2)c2ccccc2)cc1,34.5% (inactive)
4,N#C/C(=N\Nc1ccc(Cl)cc1)C(=O)Nc1cc(-c2ccccc2)nn1-c1ccccc1,7.6% (active)
5,COc1ccc(Nc2c3ccccc3nc3ccccc23)cc1,14.1% (inactive)
6,COc1ccc(-c2cc(-c3ccccc3)nc(SCCCCCCC(=O)NO)n2)cc1,64.1% (inactive)
7,O=c1[nH]c(-c2cn(-c3ccc(Cl)cc3)nn2)nc2ccccc12,77.1% (inactive)
8,N#Cc1ccccc1-c1ccc(Cn2c(-c3cscn3)nc3c(Cl)cccc32)cc1,55.7% (inactive)
9,Cc1nn(-c2cccc(Cl)c2)c(C)c1N=Nc1ccc(Br)cc1,97.6% (inactive)
10,COc1ccc2c(c1)c(CC(=O)O)c(C)n2C(=O)c1ccc(Cl)cc1,96.4% (inactive)
11,Oc1c(Cl)cc(Cl)c2ccc(CN3CCCCC3)nc12,29.3% (inactive)
12,O=[N+]([O-])c1cccc(N=NNc2cccc([N+](=O)[O-])c2)c1,57.9% (inactive)
13,Cc1cccc(OCC(O)CN2CCN(c3ccc(Cl)cc3)CC2)c1 (stereo not given),112% (inactive)
14,O=C(Nc1nc2ccc(OC(F)(F)F)cc2s1)c1ccc(F)cc1,21.1% (inactive)
15,Cc1cccc2c3c(sc12)C(c1ccc(F)cc1)C(C#N)=C(N)O3 (stereo not given),24.3% (inactive)
16,COc1ccc(C2=NN(C=O)C(c3ccc(Oc4nc5c(c(=O)n(C)c(=O)n5C)n4C)c(OC)c3)C2)cc1 (stereo not given),73.6% (inactive)
17,Oc1ccccc1/C=N\NC(=S)N/N=C/c1ccccc1O,32.2% (inactive) and 11.3% (inactive)
18,Cc1ccnc2c(OCc3ccccc3)cccc12,34.2% (inactive)
19,O=C(CN1CCN(c2ccccc2)CC1)N1CCN(c2nnc(-c3ccc(Cl)cc3)c(-c3ccc(Cl)cc3)n2)CC1,78.7% (inactive)
20,CN(C)CC(C(=O)c1ccccc1)c1ccccc1 (stereo not given),-47.8% (active)

row,SMILES,growth
1,CC1(C)CC[C@]2(C(=O)NCCNCCN)CC[C@]3(C)C(=CC[C@@H]4[C@@]5(C)CCC(=O)C(C)(C)[C@@H]5CC[C@]43C)[C@@H]2C1,-67% (active)
2,CSc1nc(N)c(CNC(C)c2ccccc2)c(=O)n1C (stereo not given),97.4% (inactive)
3,CC(=O)Nc1cccc2c1CCCC2,100% (inactive) and 91.1% (inactive)
4,CC(=O)Nc1nc(C)c(C(=O)NN)s1,87.8% (inactive)
5,Cc1ccc(NCCNCC(O)CO)c2c(=O)c3ccccc3sc12 (stereo not given),-46.4% (active)
6,FC(F)(F)Oc1ccc2c(c1)C[C@H]1C[C@@H](c3ccoc3)N2O1,118% (inactive)
7,C=CC[n+]1c(/C=C/C=C2\N(C)c3ccccc3C2(C)C)sc2ccc(OC)cc21,-5.71% (active)
8,CCCCOC(=O)c1ccccc1O,95.7% (inactive)
9,CC1(C)CCC(S(=O)(=O)c2ccc3c(c2)/C(=N\O)c2cc(S(=O)(=O)N4CCN(c5ccc(F)cc5O)CC4)ccc2-3)CC1,-82.5% (active)
10,C[C@]12CC[C@H]3[C@@H](CCC4=CC(=O)CC[C@@]43C)[C@@H]1CC[C@@H]2c1csc(N)n1,28.4% (inactive)
11,O=C1C(=O)c2c(nc3ncccn23)-c2ccccc21,-64.9% (active)
12,Cc1ccc2c(c1)C(C)Cc1c(Cl)ncnc1N2C (stereo not given),-26.4% (active)
13,CS(=O)(=O)Nc1cncc(-c2ccc3ncnc(Nc4ccc(F)c(Cl)c4)c3c2)c1,-30.3% (active)
14,CN(C)c1ccc(C2C(C#N)=C(/N=C/c3ccccc3)Oc3c2ccc2ccccc32)cc1 (stereo not given),86.3% (inactive)
15,OC(COc1cccc2ccccc12)CN1CCN(c2ccccc2Cl)CC1 (stereo not given),89.7% (inactive)
16,Cc1c2c(c(C)c3c1oc1cc(O)ccc13)C(=O)N(CCN1CCCCC1)C2=O,100% (inactive)
17,O=C(O)COc1ccc([N+](=O)[O-])cc1Cl,104% (inactive)
18,O=C(Nc1ccccc1)OCCc1ccccc1,99.2% (inactive)
19,CN(CCCN(C)CCC1CCCCC1)CCC1CCCCC1,-76.1% (active)
20,CC(C)NC(=O)OCC#CCOC(=O)NC(C)C,99.9% (inactive)
